Data: PubChem BioAssay (NCI)
The panel holds about 83,000 compounds, 20% with a hit somewhere; the sample as a whole holds those more often.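 Note: values are percent growth. 100 is the growth of untreated cells, values between 100 and 0 indicate rising inhibition; between -100 and 0 indicates cell death.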 Unmarked numbers belong to inactive results. Activity calls are given as the source filed them. The calls were made as follows: active = growth percent below 10; inactive = the rest.

Each compound was assayed on HL-60(TB) leukemia (assay: NCI-60 one-dose screen, 48 h (100 = growth as untreated, 0 = no growth, -100 = all killed)). Details: 10 µM unless noted.
In the case of C=C(C)[C@@H]1CC[C@]2(CO)CC[C@]3(C)[C@H](CC[C@@H]4[C@@]5(C)CCCNC(C)(C)[C@@H]5CC[C@]43C)[C@@H]12, the growth is reported as -51.9% (active).
With CC1=C(/C=C/C(C)=C/C=C/C(C)=C/C(=O)Nc2ccc(O)cc2)C(C)(C)CCC1 the growth was -32.3% (active).
With CCOC(=O)c1cc(C(=O)c2ccc(OC)cc2)n2ccc(/C=C/c3cc[n+](CC(=O)c4ccc(OC)cc4)cc3)cc12 the growth was 0.722% (active).
In the case of COc1cc(N2CCC(N3CCN(C)CC3)CC2)ccc1Nc1ncnc(Nc2ccccc2S(=O)(=O)C(C)C)n1, the growth is reported as 102%.
With O=C(Nc1ccc2[nH]c3ccccc3c2c1)c1ccccc1Cl the growth was 9.41% (active).
For COc1c(-c2c3sc(=O)[nH]c3nc3c2c(=O)[nH]n3C(C)C)cc2c(c1OC)OCO2, the growth was 93.8%.
Work on Oc1ccccc1/C=N/N1CCCCCC1 yielded a growth of 86.7%.
C[C@H]1c2ccccc2CN1CCCOc1cc2c(cc1OCC1CC1)C1(CCCC1)C(N)=N2 gave a growth of 31%.
For CN1C(=O)/C(=C/c2ccc(C(=O)Nc3ncc(Cc4cccc(Cl)c4)s3)cc2)SC1=S, the growth was 88.2%.
For Fc1ccc(COc2ccc(Nc3ncnc4sc5c(c34)CCCC5)cc2)cc1, the growth was 87.4%.
Work on COC1CCC(N2C(=O)CNc3ncc(-c4ccc(C(C)(C)O)nc4)nc32)CC1 (stereo not drawn) yielded a growth of 11.2%.
O=C1c2nsnc2C(=O)c2c(F)c(F)c(F)c(F)c21 was tested, and the growth was -41.9% (active).
In the case of COC(=O)[C@]12CC[C@@H](C)[C@H](C)[C@@H]1C1=CC[C@@H]3[C@@]4(C)C(C=O)=C[C@@](C)(COC(=O)c5ccco5)C4=CC[C@@]3(C)[C@]1(C)CC2, the growth is reported as -9.45% (active).
